Screening data: PubChem BioAssay, several laboratories
Most compounds without a hit are left out; they make up all but 1.3% or so of the library.
NR2F2 inh: NR2F2 transcriptional activity inhibitors, primary screen, cell-based, luciferase reporter, HEK293T, luminescence. inhibition, % at 8.6 µM. COUP transcription factor 2 (Homo sapiens), P24468. 370,000 tested, 0.7% active. HEK293T NGFI-A luciferase reporter;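 active = inhibition above a per-plate cutoff, mean inhibition of test wells between control levels plus 3 SD, cut at about 38% in these data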;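 note: cells cotransfected with COUP-TFII expression vector driving the NGFI-A reporter; 0% = median of COUP-TF2 test wells and 100% = reporter-only cells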
NR5A2 inv ag: LRH-1 (NR5A2) inverse agonists, primary screen, cell-based, luminescence, HEK293T, StAR-luciferase reporter. Nuclear receptor subfamily 5 group A member 2 (Homo sapiens), O00482. LRH-1 transfected, 24 h. inhibition, % at 3.6 µM. 360,000 tested, 0.13% active;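 active = inhibition above the mean inhibition of all tested compounds plus 3 SD, cut at about 73% in these data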;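 note: 0% = DMSO wells and 100% = reporter-only cells lacking LRH-1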
NCOA3 inh: SRC3 coactivator transcriptional activity inhibitors, primary screen, cell-based, luminescence; Nuclear receptor coactivator 3 (Homo sapiens), Q9Y6Q9; inhibition, % at 3.6 µM; 360,000 tested, 0.17% active; AID 588352, 2011; HEK293 GAL4-SRC3 luciferase reporter;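 active = inhibition above a per-campaign cutoff, the mean of all compounds plus 3 SD, cut at about 60% in these data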;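 note: 0% = DMSO-treated cells and 100% = gossypol-treated cells at 36 µM; higher means less SRC3-driven luciferase light from the GAL4 reporter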
Target sequence (Q9Y6Q9 whole entry, looked up, the tested form may be a part): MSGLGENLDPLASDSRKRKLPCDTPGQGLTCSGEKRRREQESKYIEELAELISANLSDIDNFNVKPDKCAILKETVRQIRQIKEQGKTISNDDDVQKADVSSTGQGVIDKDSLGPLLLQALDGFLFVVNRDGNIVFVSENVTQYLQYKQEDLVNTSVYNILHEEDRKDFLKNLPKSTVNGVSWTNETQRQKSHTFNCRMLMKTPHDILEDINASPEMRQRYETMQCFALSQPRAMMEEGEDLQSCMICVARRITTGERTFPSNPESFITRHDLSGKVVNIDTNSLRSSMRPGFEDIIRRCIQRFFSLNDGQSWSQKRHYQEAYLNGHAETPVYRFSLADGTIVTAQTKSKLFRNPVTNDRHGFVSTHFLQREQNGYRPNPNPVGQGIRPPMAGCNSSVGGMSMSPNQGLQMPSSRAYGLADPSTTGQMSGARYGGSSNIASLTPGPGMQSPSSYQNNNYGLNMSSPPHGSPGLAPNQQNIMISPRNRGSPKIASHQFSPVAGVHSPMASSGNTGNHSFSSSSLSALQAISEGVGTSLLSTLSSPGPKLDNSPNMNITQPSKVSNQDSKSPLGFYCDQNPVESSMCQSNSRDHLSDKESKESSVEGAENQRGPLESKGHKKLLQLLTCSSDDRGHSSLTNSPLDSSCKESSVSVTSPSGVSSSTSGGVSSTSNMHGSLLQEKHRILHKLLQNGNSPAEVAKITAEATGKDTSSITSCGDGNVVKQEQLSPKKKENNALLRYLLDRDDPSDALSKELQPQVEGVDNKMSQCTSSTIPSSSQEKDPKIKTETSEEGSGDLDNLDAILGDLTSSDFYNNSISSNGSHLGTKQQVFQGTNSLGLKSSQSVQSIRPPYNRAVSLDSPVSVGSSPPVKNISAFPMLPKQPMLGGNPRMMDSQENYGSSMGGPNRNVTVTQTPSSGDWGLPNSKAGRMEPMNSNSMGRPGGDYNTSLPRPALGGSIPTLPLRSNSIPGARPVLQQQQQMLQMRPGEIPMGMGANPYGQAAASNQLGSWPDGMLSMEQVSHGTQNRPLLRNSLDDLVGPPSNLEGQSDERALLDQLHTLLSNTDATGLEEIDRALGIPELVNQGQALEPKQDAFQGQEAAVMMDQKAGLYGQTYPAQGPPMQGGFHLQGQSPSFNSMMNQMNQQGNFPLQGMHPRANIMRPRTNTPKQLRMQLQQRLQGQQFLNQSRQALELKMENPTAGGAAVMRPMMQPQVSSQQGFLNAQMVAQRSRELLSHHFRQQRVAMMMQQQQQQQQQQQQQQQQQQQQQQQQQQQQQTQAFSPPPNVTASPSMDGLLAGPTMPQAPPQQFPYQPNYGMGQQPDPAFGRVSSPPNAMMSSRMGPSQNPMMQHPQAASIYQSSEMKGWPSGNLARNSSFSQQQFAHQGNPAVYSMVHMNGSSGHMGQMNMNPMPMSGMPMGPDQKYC
SRC1 inh: SRC1 coactivator transcriptional activity inhibitors, primary screen, cell-based, luminescence. Nuclear receptor coactivator 1 (Homo sapiens), Q15788. HEK293 GAL4-SRC1 luciferase reporter. inhibition, % at 3.6 µM. 360,000 tested, 0.12% active;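 active = inhibition above the campaign mean plus 3 SD, with each screening campaign given its own cutoff, cut at about 60% in these data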;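 note: 0% = DMSO treated cells and 100% = gossypol at 36 µM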
Gli-Sufu antag: Gli-Sufu pathway antagonists, primary screen, luciferase luminescence, Sufu-KO-LIGHT cells, uHTS; inhibition, % at 5 µM; AID 588413, 2011; 340,000 tested, 0.74% active; Sufu-KO-LIGHT fibroblasts, Gli luciferase reporter luminescence;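 active = inhibition above about 55%, limit read from the data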;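 note: 0% = DMSO-treated cells and 100% = wells with medium but no cells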
SRC2 inh: inhibition of GAL4-SRC2 driven luciferase reporter, primary screen, SRC2 inhibitor project, cell-based, luminescence. Nuclear receptor coactivator 2 (Homo sapiens), Q15596. HEK293 GAL4-SRC2 luciferase reporter. inhibition, % at 9 µM. 370,000 tested, 0.17% active. AID 651957, 2012;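 active = inhibition above the mean inhibition of all tested compounds plus 3 SD, set per campaign, cut at about 52% in these data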;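 note: 0% = DMSO treated cells and 100% = cells given Gossypol at 36 µM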
VP16 Luc counter: Gal4-VP16 luciferase reporter inhibitors, counter-screen for COUP-TFII antagonist project, cell-based, luminescence, HEK293. 2,500 tested, 25% active. inhibition, % at 8.5 µM. shares compounds with NR2F2 inh; in the data active = inhibition above about 13%
COUP-TFII conf: NR2F2 transcriptional activity inhibitors, confirmation, cell-based, luciferase reporter, HEK293, triplicate; shares compounds with NR2F2 inh; HEK293 NGFI-A luciferase reporter, luminescence; inhibition, % at 8.5 µM; 2,500 tested, 45% active;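 active = mean inhibition over three repeats above a set limit taken from the earlier primary screen, cut at about 38% in these data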;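 note: 100% = cells given the luciferase reporter alone without the COUP-TF2 vector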
Starred values were filed as active, the others as inactive; / = no result given.

SMILES	NR2F2 inh	NR5A2 inv ag	NCOA3 inh	SRC1 inh	Gli-Sufu antag	SRC2 inh	VP16 Luc counter	COUP-TFII conf
Cc1nn(CCC(=O)NNC(=O)Nc2ccccc2F)c(C)c1[N+](=O)[O-]	0	/	/	/	/	12	/	/
CN(C)S(=O)(=O)c1cccc(NC(=O)CNc2cccc(S(=O)(=O)N3CCCCC3)c2)c1	45*	33	24	19	/	5	3	20
COCC1CCCN(C(=O)c2cc(COc3ccc4ncccc4c3)on2)C1 (stereo unspecified)	67*	42	12	4	56*	15	-4	60*
c1ccc(Nc2nc(NCc3ccco3)c3ccccc3n2)cc1	53*	-53	-2	-51	56*	30	-14	26
CCN1CCCCC(NC(=O)c2cccc(C(F)(F)F)c2)C1=O (stereo unspecified)	-12	/	/	/	/	-18	/	/
COc1ccc(CCNC(=O)Nc2ccc3c(c2)[C@]2(CC(=O)N(CC(C)C)C2c2ccccc2)C(=O)N3C)cc1OC (stereo partly specified)	-11	/	/	/	/	16	/	/
Cc1c(CCC(=O)O)c(=O)oc2cc3oc4c(c3cc12)CCCC4	42*	14	14	-20	18	64*	59*	50*
COc1cccc(N2CCN(C(=O)c3ccc(CSc4nc5ccncc5[nH]4)cc3)CC2)c1	42*	-12	-12	-11	7	18	2	16
O=C(c1cc(COc2ccc3ncccc3c2)on1)N1CCC[C@H]1CO	38*	11	21	5	42	12	-30	24
CC(C)CCNc1nc(N)c([N+](=O)[O-])c(N2CCCCCC2)n1	41*	-6	29	13	15	19	-3	28
COc1cc2cc(C(=O)Nc3ccc4c(c3)OCCO4)[nH]c2cc1OC	48*	46	55	54	35	40	-47	-9
Cc1cccc(N2C(=O)/C(=C/c3cccnc3)SC2=S)c1	-5	3	13	-16	44	0	/	/
O=C(O)c1cccc2c1C(=O)c1ccccc1-2	-1	10	14	-18	1	1	/	/
COc1ccc(NC(=S)N2CCN(Cc3ccccc3)CC2)cc1	-8	-4	0	9	1	6	/	/
CCOc1cc(OCC)cc(C(=O)N2CCC[C@@H]2C(=O)N2CCC[C@@H]2C(=O)NCc2cccc(OC)c2)c1	8	/	/	/	/	12	/	/
Cc1ccc(NC(=O)OCCCN2C(=O)CCC23CCC(C)CC3)cc1C (stereo unspecified)	-18	/	/	/	/	-30	/	/
CC1=C[C@]2(C[N+](Cc3ccccc3)=C(N)N2)n2c(=O)n(-c3ccccc3)c(=O)n2C1	-9	/	/	/	/	-15	/	/
COC(=O)[C@]12C[C@H](CC(=O)NCC3CCCCC3)C(=O)N(Cc3ccc(Cl)cc3Cl)C1=C[C@H](C(C)(C)C)O[C@@H]2C	-5	/	/	/	/	-10	/	/
Cc1ccc2nc(-c3ccc4c(c3)OCCO4)cn2c1	77*	10	39	37	65*	70*	54*	71*
N/C(=N\OC(=O)c1ccccc1)c1ccccn1	-9	-88	-67	-99	-82	-17	/	/
Cc1cc(N2CCN(C/C=C/c3ccccc3)CC2)n2ncnc2n1	40*	21	24	-2	43	-22	-4	15
Cc1ccc2[nH]c(C)c(/C=C/c3cc[n+](C)cc3)c2c1	41*	54	16	13	20	-10	5	20
COC(=O)C[C@@H]1CC[C@@H]2[C@H](COc3ccc(NC(=O)Nc4c(C)noc4C)cc3C(=O)N2C)O1	2	/	/	/	/	3	/	/
